Screening data: PubChem, National Center for Advancing Translational Sciences (NCATS)
CCT modulator = changes cytosolic chaperonin activity. AID 651819. activity change, % (concentration not given with the values), hits read low. 360,000 compounds, 0.3% hits. purified chaperonin ATPase assay, HTRF ADP detection, 30 min; in the data active = activity change below about -30%
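Enzyme 40 or 20 nM (batch-dependent) in Tris pH 7.4/KCl/MgCl2/DTT; cpd 76 uM single point; ATP 10 uM; 30 min 37 °C; Transcreener ADP HTRF detection, 30 min RT; ratio 665/615.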
MmCpn inh = inhibitors of Methanococcus maripaludis chaperonin TRiC (MmCpn). 330,000 compounds, 0.031% hits. purified Mm-Cpn ATPase, ADP Transcreener TR-FRET. Potency, µM (titrated, usually from 76.9 µM), inactives show at the top dose activity, negative = inhibition, most hits filed as inhibitors. AID 504842; note: potency is the fitted concentration of half-maximal effect; nearly all actives have a fitted effect of over 80% in size
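Inhibition of chaperonin ATP hydrolysis is measured as reduced ADP production, detected by competitive TR-FRET in which signal falls with ADP. Final enzyme 25 nM and ATP 10 uM, reacted 30 min at 37°C.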
PLK1 PBD inh = PLK1 (human) polo-box domain binding inhibition. Potency, µM, inactives show max response, negative = inhibition, usual class: inhibitors. Plk1 PBD binding of FITC phosphopeptide, fluorescence polarization. 360,000 compounds, 2.8% hits. P53350. AID 720504; note: potency is the fitted concentration of half-maximal effect; series mostly up to about 57 µM; nearly all actives have a fitted effect of over 65% in size
Sfp PPTase inh = blocks B. subtilis Sfp PPTase activity. Q9F4F7. Biochemical Sfp PPTase activity, qHTS. Potency, µM, for the others: largest response in the series, negative = inhibition, hits mostly inhibitors. 310,000 compounds, 3.5% hits. AID 1490;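 note: the enzyme is Sfp with the accession as filed and its product quenches rhodamine fluorescence; potency is the fitted concentration of half-maximal effect; 0% = enzyme reaction without inhibitor and -100% = no enzyme wells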
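Buffer: 50 mM Hepes-Na pH 7.6, 10 mM MgCl2, 0.01% Nonidet P-40, 0.01% BSA. Enzyme 15 nM, pre-exposed to compound 15 min; substrates then added and fluorescence change tracked over 30 min.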
G9a inh = blocks human histone lysine methyltransferase G9a | Potency, µM (doses to about 102 µM), without a hit: at the highest dose activity, negative = inhibition, hits mostly inhibitors | Q96KQ7 | G9a H3K9 monomethylation, AlphaScreen, 2 h | 350,000 compounds, 8.8% hits; note: potency is the fitted concentration of half-maximal effect; nearly all actives have a fitted effect of over 75% in size
Target sequence (Q96KQ7 913-1193 limits assumed): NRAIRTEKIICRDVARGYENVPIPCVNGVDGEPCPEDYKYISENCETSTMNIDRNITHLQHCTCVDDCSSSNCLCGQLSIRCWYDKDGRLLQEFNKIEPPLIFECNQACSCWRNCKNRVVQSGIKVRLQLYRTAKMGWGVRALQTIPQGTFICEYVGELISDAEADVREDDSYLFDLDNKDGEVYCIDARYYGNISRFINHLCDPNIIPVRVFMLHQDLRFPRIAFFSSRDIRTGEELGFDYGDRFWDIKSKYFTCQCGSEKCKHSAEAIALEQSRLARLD
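AlphaScreen read-out: biotin-H3K9 peptide (500 nM) methylation by 20 nM enzyme with 20 uM SAM, 2 h at room temperature after 15 min compound preincubation; anti-monomethyl H3K9 antibody plus donor/acceptor beads, 10 min dark.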
VDR inhibitor = vitamin D3 receptor (human) inhibition. 400,000 compounds, 0.93% hits. VDR-SRC2-3 peptide fluorescence polarization, 2 h. Potency, µM, without a hit: max response, negative = inhibition, actives largely listed as inhibitors. AID 504847; note: potency is the fitted concentration of half-maximal effect
Target sequence (P11473 whole entry, looked up): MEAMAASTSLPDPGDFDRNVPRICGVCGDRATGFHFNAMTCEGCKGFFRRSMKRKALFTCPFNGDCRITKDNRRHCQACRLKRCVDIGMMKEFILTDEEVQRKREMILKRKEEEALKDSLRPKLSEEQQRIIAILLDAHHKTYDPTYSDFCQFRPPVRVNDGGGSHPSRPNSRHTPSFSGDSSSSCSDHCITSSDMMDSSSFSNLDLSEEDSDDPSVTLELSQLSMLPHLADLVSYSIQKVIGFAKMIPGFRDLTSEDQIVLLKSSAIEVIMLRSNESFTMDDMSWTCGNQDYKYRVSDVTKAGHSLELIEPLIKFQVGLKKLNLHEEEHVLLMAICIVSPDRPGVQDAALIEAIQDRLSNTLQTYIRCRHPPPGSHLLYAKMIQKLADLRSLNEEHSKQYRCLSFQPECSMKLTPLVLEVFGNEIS
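Fluorescence polarization assay measuring small-molecule disruption of VDR binding to the coregulator peptide SRC2-3. Compounds were pin-transferred (23 nl) into the reagent mix and incubated 2 h at room temperature before reading.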
The depositor's hits bear a star; ? = inconclusive; . = not tested or not shown; [ ] = another dose, or the depositor's remark. Rows were chosen to be rich in hits. Some 10% of all compounds tested hit in one or more screens of this group. Unless noted, calls come from the whole dose curve; as a rule, active = well fitted curve in the direction sought with a large enough effect; inconclusive = small, poorly fitted or top-dose-only effect, or another doubt; inactive = no such curve, though single readings can be large; an effect the other way counts as inactive or inconclusive. Unless noted, % is set by controls: 0 for no effect and ±100 for the full control effect.

SMILES | CCT modulator | MmCpn inh | PLK1 PBD inh | Sfp PPTase inh | G9a inh | VDR inhibitor
Cc1cc(/C=C2\C(=O)NC(=O)N(c3cccc(F)c3)C2=O)c(C)n1-c1ccc(C(=O)O)c(Cl)c1 | -1.6 | 2.9% | -20.7% | -25.9% | 35.5µM* | 10.3%
CC(C)C(O)(C(=O)OC[C@@H]1CC[N+]2([O-])CCCC12)C(C)O (some centres not stated) | . | . | . | 11.1% | . | -3.7%
O=C(Nc1ccon1)c1cccn(Cc2cccc([N+](=O)[O-])c2)c1=O | . | . | . | . | -5.1%[59 µM] | -4.1%
O=C1NC(=O)N(c2ccc3c(c2)OCO3)C(=O)/C1=C/c1ccsc1 | -2.6 | 0.1% | 7.52µM* | 39.8µM* | ? | ?
CN1CCN(/N=C/c2c(O)n(Cc3ccc(F)cc3)c(=O)[nH]c2=O)CC1 | -1.3 | 1.2% | -3.5% | 9.1% | 56.2µM* | 0.4%
CN1[C@H]2CC(=O)C[C@@H]1[C@@H](O)C2 | . | . | . | ? | 1.0%[21.5 µM] | 0.1%
O=C(Nc1ccccc1)N1CCC2(CC1)OCCO2 | -0.6 | 1.6% | -14.3% | 13.0% | 6.6% | -4.7%
CCC[C@@](C)(COC(N)=O)COC(=O)NC(C)C | . | . | . | 7.0% | 19.5%[21.5 µM] | 1.2%
COc1cccc(-c2nn(Cc3ccccc3)cc2C(=O)O)c1 | 0.1 | 2.8% | 4.1% | 3.9% | 3.0% | 9.3%
C[C@H]1O[C@@H](O[C@H]2[C@@H](O)C[C@H](O[C@H]3[C@@H](O)C[C@H](O[C@H]4CC[C@]5(C)C6CC[C@]7(C)[C@@H](C8=CC(=O)OC8)CC[C@]7(O)C6CC[C@@H]5C4)O[C@@H]3C)O[C@@H]2C)C[C@H](O)[C@@H]1O (some centres not stated) | . | . | . | -1.7% | . | 7.2%
CC(=O)c1c(COC(=O)c2cccnc2)nc2ccccc2[n+]1[O-] | 1.6 | -2.2% | 7.4% | 3.2% | 10µM* | -1.1%
CC1CCCN(C(=O)C2CCC(CNc3c(N4CCCCC4)c(=O)c3=O)CC2)C1 (configuration not stated) | -0.1 | ? | -10.0% | 13.3% | -7.7%[59 µM] | -5.7%
CCOP(=O)(/C=C(\Cl)c1ccccc1)C(O)c1ccc(F)cc1 (configuration not stated) | 1.5 | -2.5% | 21.2µM* | 12.3% | 24.1%[2.33 µM] | ?
O=C(O)CNCP(=O)(O)O | . | . | . | -2.5% | . | .
CC/C=C\C[C@@H](/C=C/C=C\C/C=C\C/C=C\CCCC(=O)O)OO | . | . | . | -4.6% | . | 4.0%
C[C@@H]1O[C@H](C[N+](C)(C)C)CS1 | . | . | . | . | 2µM* | 5.7%
CCCCn1c(O)c(C=NC2CCCCC2N)c(=O)[nH]c1=O (configuration not stated) | 3.8 | 2.4% | -9.2% | 8.0% | 3.98µM* | -3.3%
CC(=O)O[C@H]1[C@H]2[C@@H](OC(=O)Cc3ccccc3)[C@@H](C)C[C@]2(OC(C)=O)C(=O)/C(C)=C/[C@@H]2[C@H](CC[C@@]13CO3)C2(C)C | . | . | . | 0.2% | 11.6%[59 µM] | 6.1%
COc1ccc(NC(c2ccccc2F)P(=O)(Oc2ccccc2)Oc2ccccc2)cc1 (configuration not stated) | -2.5 | 0.1% | -1.0% | 24.5% | ? | 0.5%
O=C(c1ccco1)N1CCC2(CC1)CN(Cc1ccncc1)C2 | . | . | . | -2.7% | 8.7%[12.7 µM] | -9.3%
O=c1[nH]c(=O)n(Cc2ccc(F)cc2)c(O)c1C=NCC1CCCO1 (configuration not stated) | -3.6 | -3.0% | -15.7% | ? | -31.1%[59 µM] | -28.3%
O=C(O)CC1OCC=C2CN3CCC45C6=CC(=O)C(=O)C([N+](=O)[O-])=C6NC4C1C2CC35 (configuration not stated) | -0.7 | -4.8% | ? | 14.1µM* | . | 79.4µM*
O=C1NC(=O)C(Nc2ccc(Cl)c(Cl)c2)C(=O)N1 | 1.5 | . | -29.2% | . | . | 39.8µM*
C[C@H]1C(=O)O[C@@H]2CCN3CC=C(COC(=O)[C@@](C)(O)[C@@]1(C)O)[C@H]23 | . | . | . | ? | 22.6%[21.5 µM] | -3.8%
Cc1cc(C)cc(N2C(=O)NC(=O)/C(=C/c3cccn3-c3ccc(Cl)cc3)C2=O)c1 | -1.5 | -1.8% | ? | 50.1µM* | 31.6µM* | -4.9%
SMILES | CCT modulator | MmCpn inh | PLK1 PBD inh | Sfp PPTase inh | G9a inh | VDR inhibitor
COc1cccc(CNC(=O)CSc2ccc(-c3ccco3)nn2)c1 | -4.4 | -2.0% | -6.1% | 22.4µM* | 28.2µM* | -20.1%
NC1CCCCC1N=Cc1c(O)n(Cc2ccc(F)cc2)c(=O)[nH]c1=O (configuration not stated) | -8.0 | 0.8% | 1.1% | -4.6% | 0.891µM* | -1.4%
O=C(c1ccc2c(c1)N(Cc1ccccc1)CCS2)N1CCC2(CC1)OCCO2 | -18.7 | -5.6% | -9.8% | -2.3% | ? | 2.3%
O=C(COC(=O)Cc1ccccc1)Nc1nnc(-c2ccccc2)o1 | 1.9 | -0.1% | -11.7% | . | 0.5%[0.501 µM] | -8.9%
CCN(CC)CCCN=Cc1c(O)n(Cc2ccc(F)cc2)c(=O)[nH]c1=O | -0.4 | -0.3% | -5.5% | 3.7% | -46.8% | -15.0%
CCOC(=O)Cn1c(C)[n+](C)c2cc(Cl)c(Cl)cc21 | -0.3 | 0.4% | -6.3% | 15.9% | 44.7µM* | 1.6%
CCCCN1C(=O)NC(=O)/C(=C/c2cnc(SC)nc2)C1=O | -0.2 | -1.1% | 8.44µM* | 25.1µM* | 10µM* | 25.1µM*
COc1cc([C@@H]2c3cc4c(c(O)c3C[C@H]3COC(=O)[C@@H]32)OCO4)cc(OC)c1OC | . | . | . | . | . | 0.8%
COC(=O)NC/C=C\c1nc(CC/C=C\C(=O)O[C@H]2C[C@H]3CC(=O)O[C@@H](/C=C\CC(C)C)C[C@@H]4CC[C@H](C)[C@H](C[C@@H](OC)C[C@H](C2)O3)O4)co1 | . | . | . | 5.8% | . | .
O=C(COc1ccc(Br)cc1)Nc1ccc(Cl)cc1C(=O)c1ccccc1 | . | . | . | . | 10.7%[59 µM] | -4.0%
O=C(CCS(=O)(=O)c1ccccc1)Nc1nnc(-c2ccco2)o1 | -1.9 | 0.4% | -16.2% | ? | 31.6µM* | -2.5%
COc1ccc(NC(=O)N2CCC3(CC2)OCCO3)cc1 | -0.2 | 2.3% | 26.7µM* | 13.2% | 8.1% | -22.5%
Cn1c(O)c(C(=O)c2ccccc2F)c(=O)n(C)c1=O | -0.4 | 1.2% | -8.5% | ? | 11.2µM* | -14.3%
CCc1cc(=O)oc2cc(C)cc(OCC(=O)N3CCC(C(=O)O)(c4ccccc4)CC3)c12 | 0.4 | -3.8% | 1.8% | 9.0% | -7.6%[12.7 µM] | -5.3%
CC1OC(OC2C(O)CC(OC3C(O)CC(OC4CCC5(C)C(CCC6C5CCC5(C)C(C7=CC(=O)OC7)CCC65O)C4)OC3C)OC2C)CC(O)C1O (configuration not stated) | . | . | . | 24.3% | 13.4%[59 µM] | 10.4%
CCc1ccc(C(=O)NN(C(=O)c2cc(C)cc(C)c2)C(C)(C)C)cc1 | . | . | . | 22.5% | . | .
O=C1NC(=O)C(=Cc2ccc3c(c2)OCO3)C(=O)N1 | . | 2.8% | . | 50.1µM* | 50.1µM* | .
O=C(O)c1[nH]c(=O)[nH]c(=O)c1F | -2.3 | -2.2% | -7.0% | ? | 28.2µM* | 8.0%
